Data as given in publication PMC7862700, “An all-to-all approach to the identification of sequence-specific readers for epigenetic DNA modifications on cytosine”.

Tests used:
Test in all cases: DAPPL (digital affinity profiling via proximity ligation, sequencing); 10 mM Tris-HCl pH 7.5, 50 mM NaCl, 1 mM DTT, 4% glycerol, room temperature, 30 min; GST-TFs on glutathione beads, 16-mer random dsDNA library, 0.1% formaldehyde crosslink after washing; high values mean tight binding
Settings in all cases: protein: recombinant; tags: N-terminal GST; dsDNA, one strand shown
[1] = biological target: T1, FLI1 (Homo sapiens, UniProt Q01543 1-452)
T1 sequence: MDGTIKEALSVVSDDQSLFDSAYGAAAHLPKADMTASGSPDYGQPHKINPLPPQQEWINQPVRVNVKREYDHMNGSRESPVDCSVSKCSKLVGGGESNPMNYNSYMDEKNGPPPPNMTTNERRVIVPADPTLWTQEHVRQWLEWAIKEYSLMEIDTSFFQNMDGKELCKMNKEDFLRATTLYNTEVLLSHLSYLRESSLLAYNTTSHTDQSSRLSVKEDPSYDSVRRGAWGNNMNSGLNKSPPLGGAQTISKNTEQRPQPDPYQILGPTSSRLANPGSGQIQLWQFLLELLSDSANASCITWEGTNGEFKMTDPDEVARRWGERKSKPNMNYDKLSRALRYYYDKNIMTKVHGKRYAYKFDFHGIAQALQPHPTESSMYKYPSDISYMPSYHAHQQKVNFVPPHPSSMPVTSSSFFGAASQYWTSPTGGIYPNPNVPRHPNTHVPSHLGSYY
Procedure, shortened: (§1)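 After expression in yeast as GST fusions, human transcription factors were bound to glutathione beads, DNA-barcoded and mixed with a tag-only sample. The pools were incubated with 200 nmole of a 16-mer random double-stranded DNA library in Tris/NaCl/DTT/glycerol buffer (30 min, room temperature), washed and crosslinked with 0.1% formaldehyde. Proximity ligation with BsaI/T4 ligase ran for 1 h at 37 °C, before PCR amplification and sequencing on an Illumina NextSeq500. Binding signal is a hexamer's read frequency for a factor divided by its frequency for the tag-only sample.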

[2] = biological target: T2, ELK1 (Homo sapiens, UniProt P19419 1-428)
T2 sequence: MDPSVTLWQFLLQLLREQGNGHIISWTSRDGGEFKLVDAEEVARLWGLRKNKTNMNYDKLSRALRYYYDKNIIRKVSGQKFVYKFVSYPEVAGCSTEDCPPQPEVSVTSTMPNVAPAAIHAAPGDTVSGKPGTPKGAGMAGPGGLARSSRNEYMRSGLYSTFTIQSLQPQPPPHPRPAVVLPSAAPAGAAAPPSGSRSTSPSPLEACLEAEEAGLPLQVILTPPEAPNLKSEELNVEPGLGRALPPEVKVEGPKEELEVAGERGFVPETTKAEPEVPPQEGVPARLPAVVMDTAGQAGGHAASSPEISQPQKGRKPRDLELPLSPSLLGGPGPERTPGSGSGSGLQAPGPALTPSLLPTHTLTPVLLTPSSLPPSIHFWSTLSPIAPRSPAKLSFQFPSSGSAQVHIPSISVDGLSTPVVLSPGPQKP
Procedure, shortened: as §1

[3] = biological target: T3, GABPA (Homo sapiens, UniProt Q06546 1-454)
T3 sequence: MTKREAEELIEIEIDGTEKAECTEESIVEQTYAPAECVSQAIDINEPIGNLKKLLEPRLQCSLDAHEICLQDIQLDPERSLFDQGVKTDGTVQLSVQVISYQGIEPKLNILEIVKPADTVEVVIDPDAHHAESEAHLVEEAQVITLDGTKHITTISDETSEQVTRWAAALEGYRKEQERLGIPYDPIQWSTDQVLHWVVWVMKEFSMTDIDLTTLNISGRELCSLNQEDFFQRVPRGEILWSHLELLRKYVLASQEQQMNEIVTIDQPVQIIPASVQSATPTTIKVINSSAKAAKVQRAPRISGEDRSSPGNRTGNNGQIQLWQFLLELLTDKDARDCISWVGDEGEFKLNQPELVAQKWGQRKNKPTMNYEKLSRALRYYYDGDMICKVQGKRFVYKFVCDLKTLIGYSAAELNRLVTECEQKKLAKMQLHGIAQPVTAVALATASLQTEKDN
Procedure, shortened: as §1

[4] = biological target: T4, ERG (Homo sapiens, UniProt P11308 1-479)
T4 sequence: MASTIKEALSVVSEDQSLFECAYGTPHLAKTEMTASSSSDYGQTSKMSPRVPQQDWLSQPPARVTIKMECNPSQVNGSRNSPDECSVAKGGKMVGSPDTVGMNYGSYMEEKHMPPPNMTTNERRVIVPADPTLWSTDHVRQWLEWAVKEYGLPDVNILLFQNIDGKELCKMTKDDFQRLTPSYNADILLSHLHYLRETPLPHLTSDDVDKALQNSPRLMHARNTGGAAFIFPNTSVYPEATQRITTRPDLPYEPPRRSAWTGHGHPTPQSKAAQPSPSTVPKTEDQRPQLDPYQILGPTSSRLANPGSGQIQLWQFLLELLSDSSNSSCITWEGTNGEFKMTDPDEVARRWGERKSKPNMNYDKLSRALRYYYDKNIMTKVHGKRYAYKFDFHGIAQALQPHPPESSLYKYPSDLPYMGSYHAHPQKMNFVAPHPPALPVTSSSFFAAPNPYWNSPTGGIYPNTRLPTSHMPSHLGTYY
Procedure, shortened: as §1

[5] = biological target: ELF1 (Homo sapiens, UniProt P32519 1-619)
Procedure, shortened: as §1

[6] = biological target: SPIB (Homo sapiens, UniProt Q01892 1-262)
Procedure, shortened: as §1

[7] = biological target: T5, ELK3 (Homo sapiens, UniProt P41970 1-407)
T5 sequence: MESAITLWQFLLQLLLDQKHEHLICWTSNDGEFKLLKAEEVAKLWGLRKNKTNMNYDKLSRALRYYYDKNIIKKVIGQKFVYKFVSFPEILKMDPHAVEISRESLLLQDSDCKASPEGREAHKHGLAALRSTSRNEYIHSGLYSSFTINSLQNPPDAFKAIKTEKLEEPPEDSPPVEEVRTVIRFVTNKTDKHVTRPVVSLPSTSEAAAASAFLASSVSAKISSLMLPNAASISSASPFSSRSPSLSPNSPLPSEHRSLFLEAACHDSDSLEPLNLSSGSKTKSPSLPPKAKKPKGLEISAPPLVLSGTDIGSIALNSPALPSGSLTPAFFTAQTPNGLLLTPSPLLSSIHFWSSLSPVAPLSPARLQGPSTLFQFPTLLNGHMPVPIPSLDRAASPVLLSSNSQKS
Procedure, shortened: as §1

[8] = biological target: T6, FEV (Homo sapiens, UniProt Q99581 1-238)
T6 sequence: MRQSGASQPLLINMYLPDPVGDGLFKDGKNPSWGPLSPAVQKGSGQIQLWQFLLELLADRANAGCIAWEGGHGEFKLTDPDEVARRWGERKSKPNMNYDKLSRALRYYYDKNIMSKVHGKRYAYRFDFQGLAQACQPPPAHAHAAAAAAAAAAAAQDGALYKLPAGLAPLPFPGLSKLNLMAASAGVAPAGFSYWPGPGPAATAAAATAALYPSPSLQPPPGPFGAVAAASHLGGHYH
Procedure, shortened: as §1

[9] = biological target: ETV5 (Homo sapiens, UniProt P41161 1-510)
Procedure, shortened: as §1

[10] = biological target: T7, SPIC (Homo sapiens, UniProt Q8N5J4 1-248)
T7 sequence: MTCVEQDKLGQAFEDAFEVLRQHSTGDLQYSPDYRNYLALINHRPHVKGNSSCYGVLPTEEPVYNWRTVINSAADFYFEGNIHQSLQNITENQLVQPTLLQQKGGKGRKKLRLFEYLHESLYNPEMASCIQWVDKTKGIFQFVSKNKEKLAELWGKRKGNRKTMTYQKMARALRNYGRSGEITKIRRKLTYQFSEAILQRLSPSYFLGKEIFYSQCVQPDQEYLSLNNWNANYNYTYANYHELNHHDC
Procedure, shortened: as §1

[11] = biological target: ELF4 (Homo sapiens, UniProt Q99607 1-663)
Procedure, shortened: as §1

[12] = biological target: T8, ELK4 (Homo sapiens, UniProt P28324-2 1-405)
T8 sequence: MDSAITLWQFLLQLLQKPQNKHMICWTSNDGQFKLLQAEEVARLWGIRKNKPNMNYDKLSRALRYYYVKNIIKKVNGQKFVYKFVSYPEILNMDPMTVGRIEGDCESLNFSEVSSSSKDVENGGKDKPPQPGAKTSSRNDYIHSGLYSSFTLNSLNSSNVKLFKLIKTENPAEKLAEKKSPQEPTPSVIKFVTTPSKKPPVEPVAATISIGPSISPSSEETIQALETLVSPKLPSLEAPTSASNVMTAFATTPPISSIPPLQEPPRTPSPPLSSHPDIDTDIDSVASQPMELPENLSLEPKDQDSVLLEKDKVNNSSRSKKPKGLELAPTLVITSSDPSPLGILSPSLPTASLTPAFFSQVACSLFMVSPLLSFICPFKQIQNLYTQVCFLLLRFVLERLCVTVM
Procedure, shortened: as §1

[13] = biological target: T9, ETV2 (Homo sapiens, UniProt O00321 1-342)
T9 sequence: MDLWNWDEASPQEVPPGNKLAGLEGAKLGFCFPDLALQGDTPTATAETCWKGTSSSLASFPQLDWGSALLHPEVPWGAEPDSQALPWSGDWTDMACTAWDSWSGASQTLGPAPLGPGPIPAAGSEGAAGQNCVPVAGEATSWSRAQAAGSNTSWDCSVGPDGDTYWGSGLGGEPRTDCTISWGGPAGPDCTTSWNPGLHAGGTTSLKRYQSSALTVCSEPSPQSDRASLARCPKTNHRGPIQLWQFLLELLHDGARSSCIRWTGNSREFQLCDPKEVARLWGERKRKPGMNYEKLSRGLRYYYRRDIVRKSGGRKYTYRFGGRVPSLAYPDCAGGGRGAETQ
Procedure, shortened: as §1

[14] = biological target: T10, ELF3 (Homo sapiens, UniProt P78545 1-371)
T10 sequence: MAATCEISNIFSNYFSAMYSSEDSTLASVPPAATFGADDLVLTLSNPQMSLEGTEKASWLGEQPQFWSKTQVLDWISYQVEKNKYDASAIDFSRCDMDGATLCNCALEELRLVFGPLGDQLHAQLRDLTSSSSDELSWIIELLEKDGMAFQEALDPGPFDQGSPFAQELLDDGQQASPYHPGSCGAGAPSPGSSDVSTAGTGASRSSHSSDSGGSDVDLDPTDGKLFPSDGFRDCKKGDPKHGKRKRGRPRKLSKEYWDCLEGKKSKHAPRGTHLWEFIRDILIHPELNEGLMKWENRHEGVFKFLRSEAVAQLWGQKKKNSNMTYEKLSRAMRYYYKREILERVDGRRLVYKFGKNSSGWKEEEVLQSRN
Procedure, shortened: as §1

[15] = biological target: SPI1 (Homo sapiens, UniProt P17947 1-270)
Procedure, shortened: as §1

[16] = biological target: ETV1 (Homo sapiens, UniProt P50549 1-477)
Procedure, shortened: as §1

[17] = biological target: T11, EHF (Homo sapiens, UniProt Q9NZC4 1-300)
T11 sequence: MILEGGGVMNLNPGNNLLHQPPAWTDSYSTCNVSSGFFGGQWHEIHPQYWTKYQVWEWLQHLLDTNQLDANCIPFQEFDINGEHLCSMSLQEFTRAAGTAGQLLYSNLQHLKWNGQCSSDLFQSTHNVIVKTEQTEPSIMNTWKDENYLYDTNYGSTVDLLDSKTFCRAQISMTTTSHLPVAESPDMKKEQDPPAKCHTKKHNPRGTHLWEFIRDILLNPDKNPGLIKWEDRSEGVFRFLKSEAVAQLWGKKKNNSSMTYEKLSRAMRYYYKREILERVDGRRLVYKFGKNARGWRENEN
Procedure, shortened: as §1

Chain of ELF4 (Q99607 whole entry): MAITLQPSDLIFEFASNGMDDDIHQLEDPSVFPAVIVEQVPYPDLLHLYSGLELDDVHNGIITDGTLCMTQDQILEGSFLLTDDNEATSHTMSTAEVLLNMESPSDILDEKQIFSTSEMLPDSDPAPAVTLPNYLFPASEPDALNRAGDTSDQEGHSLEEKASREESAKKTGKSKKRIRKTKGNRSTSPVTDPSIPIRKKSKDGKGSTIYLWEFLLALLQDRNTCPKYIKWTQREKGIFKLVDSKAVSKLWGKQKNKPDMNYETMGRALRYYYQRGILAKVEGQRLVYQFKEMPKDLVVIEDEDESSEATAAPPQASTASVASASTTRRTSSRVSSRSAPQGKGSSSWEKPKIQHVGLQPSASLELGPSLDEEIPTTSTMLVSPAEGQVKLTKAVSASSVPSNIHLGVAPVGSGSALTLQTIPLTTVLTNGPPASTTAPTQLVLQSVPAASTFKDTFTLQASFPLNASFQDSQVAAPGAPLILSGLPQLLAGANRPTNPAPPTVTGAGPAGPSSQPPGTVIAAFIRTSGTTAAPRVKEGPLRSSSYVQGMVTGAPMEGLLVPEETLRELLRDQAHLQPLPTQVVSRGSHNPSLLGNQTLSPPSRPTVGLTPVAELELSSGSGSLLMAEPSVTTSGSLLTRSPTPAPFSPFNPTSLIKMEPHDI
Chain of ELF1 (P32519 whole entry): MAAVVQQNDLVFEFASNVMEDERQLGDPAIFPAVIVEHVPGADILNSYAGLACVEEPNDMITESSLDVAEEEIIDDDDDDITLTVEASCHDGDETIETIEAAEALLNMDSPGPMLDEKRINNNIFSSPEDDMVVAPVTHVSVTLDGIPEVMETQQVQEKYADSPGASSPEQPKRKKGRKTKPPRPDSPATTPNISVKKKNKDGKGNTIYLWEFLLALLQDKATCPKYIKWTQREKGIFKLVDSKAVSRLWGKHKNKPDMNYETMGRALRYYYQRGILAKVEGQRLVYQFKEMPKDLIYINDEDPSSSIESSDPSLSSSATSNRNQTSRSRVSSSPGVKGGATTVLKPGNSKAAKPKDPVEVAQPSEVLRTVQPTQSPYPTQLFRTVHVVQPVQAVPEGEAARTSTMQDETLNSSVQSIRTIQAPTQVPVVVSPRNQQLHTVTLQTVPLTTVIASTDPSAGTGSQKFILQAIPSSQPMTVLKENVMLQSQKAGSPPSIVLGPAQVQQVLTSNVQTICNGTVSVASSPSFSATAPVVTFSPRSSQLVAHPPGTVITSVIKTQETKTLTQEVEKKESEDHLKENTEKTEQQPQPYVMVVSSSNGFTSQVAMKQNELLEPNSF
Chain of SPIB (Q01892 whole entry): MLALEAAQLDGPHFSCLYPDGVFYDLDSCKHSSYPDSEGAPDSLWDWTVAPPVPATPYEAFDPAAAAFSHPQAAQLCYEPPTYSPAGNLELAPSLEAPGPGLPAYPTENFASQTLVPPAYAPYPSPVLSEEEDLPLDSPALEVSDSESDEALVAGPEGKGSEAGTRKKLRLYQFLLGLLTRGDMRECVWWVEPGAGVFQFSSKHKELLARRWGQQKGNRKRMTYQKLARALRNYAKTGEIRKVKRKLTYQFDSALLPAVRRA
Chain of ETV5 (P41161 whole entry): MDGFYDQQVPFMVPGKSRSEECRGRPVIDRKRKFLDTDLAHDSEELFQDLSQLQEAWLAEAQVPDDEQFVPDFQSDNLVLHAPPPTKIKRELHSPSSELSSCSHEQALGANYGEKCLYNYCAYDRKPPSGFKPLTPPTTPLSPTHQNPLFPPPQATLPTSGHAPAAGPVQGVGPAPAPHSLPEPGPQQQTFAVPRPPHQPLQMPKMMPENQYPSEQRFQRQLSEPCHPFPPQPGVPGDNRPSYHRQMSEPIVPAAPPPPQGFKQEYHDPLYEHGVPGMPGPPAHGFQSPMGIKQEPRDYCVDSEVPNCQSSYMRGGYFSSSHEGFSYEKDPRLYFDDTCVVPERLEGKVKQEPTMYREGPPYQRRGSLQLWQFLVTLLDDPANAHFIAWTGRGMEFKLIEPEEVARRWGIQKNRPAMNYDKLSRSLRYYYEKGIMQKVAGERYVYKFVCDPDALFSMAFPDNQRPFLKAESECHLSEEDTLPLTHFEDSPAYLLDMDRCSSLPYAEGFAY
Chain of ETV1 (P50549 whole entry): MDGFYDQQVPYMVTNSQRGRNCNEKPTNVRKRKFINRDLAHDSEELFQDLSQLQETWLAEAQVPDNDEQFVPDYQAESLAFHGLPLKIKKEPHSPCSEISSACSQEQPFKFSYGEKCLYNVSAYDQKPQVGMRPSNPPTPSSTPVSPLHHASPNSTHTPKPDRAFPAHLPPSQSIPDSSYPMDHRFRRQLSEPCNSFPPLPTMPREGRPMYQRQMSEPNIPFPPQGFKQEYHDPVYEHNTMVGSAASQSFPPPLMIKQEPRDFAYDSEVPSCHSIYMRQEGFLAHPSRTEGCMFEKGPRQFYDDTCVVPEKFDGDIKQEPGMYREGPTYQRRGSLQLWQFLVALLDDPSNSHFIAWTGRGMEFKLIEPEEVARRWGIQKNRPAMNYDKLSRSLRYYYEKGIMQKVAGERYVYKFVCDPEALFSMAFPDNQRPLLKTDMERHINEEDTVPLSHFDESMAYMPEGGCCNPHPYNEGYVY

Row | Sequence | binding signal [1] | binding signal [2] | binding signal [3] | binding signal [4] | binding signal [5] | binding signal [6] | binding signal [7] | binding signal [8] | binding signal [9] | binding signal [10] | binding signal [11] | binding signal [12] | binding signal [13] | binding signal [14] | binding signal [15] | binding signal [16] | binding signal [17]
1 | CTCAGG | 1.08 fold enrichment (6-mer frequency, TF over GST control) | 1.13 fold enrichment (6-mer frequency, TF over GST control) | 1.02 fold enrichment (6-mer frequency, TF over GST control) | 1.1 fold enrichment (6-mer frequency, TF over GST control) | 1.08 fold enrichment (6-mer frequency, TF over GST control) | 1.11 fold enrichment (6-mer frequency, TF over GST control) | 1.07 fold enrichment (6-mer frequency, TF over GST control) | 1.09 fold enrichment (6-mer frequency, TF over GST control) | 1.06 fold enrichment (6-mer frequency, TF over GST control) | 1.06 fold enrichment (6-mer frequency, TF over GST control) | 1.07 fold enrichment (6-mer frequency, TF over GST control) | 1.05 fold enrichment (6-mer frequency, TF over GST control) | 1.12 fold enrichment (6-mer frequency, TF over GST control) | 1.15 fold enrichment (6-mer frequency, TF over GST control) |  |  | 
2 | GGTTCA | 1.14 fold enrichment (6-mer frequency, TF over GST control) | 1.04 fold enrichment (6-mer frequency, TF over GST control) | 1.11 fold enrichment (6-mer frequency, TF over GST control) | 1.03 fold enrichment (6-mer frequency, TF over GST control) | 1.07 fold enrichment (6-mer frequency, TF over GST control) | 1.04 fold enrichment (6-mer frequency, TF over GST control) | 1.03 fold enrichment (6-mer frequency, TF over GST control) | 1.1 fold enrichment (6-mer frequency, TF over GST control) | 1.03 fold enrichment (6-mer frequency, TF over GST control) | 1.14 fold enrichment (6-mer frequency, TF over GST control) | 1.08 fold enrichment (6-mer frequency, TF over GST control) | 1.14 fold enrichment (6-mer frequency, TF over GST control) | 1.14 fold enrichment (6-mer frequency, TF over GST control) | 1.07 fold enrichment (6-mer frequency, TF over GST control) | 1.02 fold enrichment (6-mer frequency, TF over GST control) | 1.07 fold enrichment (6-mer frequency, TF over GST control) | 
3 | ATGTAG | 1.05 fold enrichment (6-mer frequency, TF over GST control) | 1.03 fold enrichment (6-mer frequency, TF over GST control) | 1.04 fold enrichment (6-mer frequency, TF over GST control) | 1.01 fold enrichment (6-mer frequency, TF over GST control) | 1.09 fold enrichment (6-mer frequency, TF over GST control) | 1.01 fold enrichment (6-mer frequency, TF over GST control) | 1.05 fold enrichment (6-mer frequency, TF over GST control) | 1.02 fold enrichment (6-mer frequency, TF over GST control) | 1.08 fold enrichment (6-mer frequency, TF over GST control) | 1.09 fold enrichment (6-mer frequency, TF over GST control) | 1.1 fold enrichment (6-mer frequency, TF over GST control) | 1.15 fold enrichment (6-mer frequency, TF over GST control) | 1.03 fold enrichment (6-mer frequency, TF over GST control) | 1.06 fold enrichment (6-mer frequency, TF over GST control) | 1 fold enrichment (6-mer frequency, TF over GST control) |  | 1.07 fold enrichment (6-mer frequency, TF over GST control)
